Bioassay records (PubChem)
Rows were chosen to be rich in hits. Some 4.7% of all compounds tested hit in one or more screens of this group.
proKLK7 act = proKLK7 (human) activation, primary screen; activation, % at 7 µM; purified proKLK7, EDANS-DABCYL substrate fluorescence; 100% is mature enzyme control, 0% vehicle; P49862; AID 652039; 370,000 compounds, 0.9% hits;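 active = activation above the mean of all tested compounds plus 3 SD, computed per campaign excluding outliers beyond control limits, cut at about 13% in these data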
ADAM17 inh = inhibitors of human ADAM17 | AID 720648 | inhibition, % at 6.95 µM | 370,000 compounds, 0.83% hits | P78536 | recombinant ADAM17, EDANS/DABCYL FRET peptide cleavage;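 active = inhibition above the mean of compounds lying between control limits plus 3 SD, set per campaign, cut at about 8.5% in these data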;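 note: 0% = DMSO-only wells as the low control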
Target sequence (P78536 215-824 limits assumed): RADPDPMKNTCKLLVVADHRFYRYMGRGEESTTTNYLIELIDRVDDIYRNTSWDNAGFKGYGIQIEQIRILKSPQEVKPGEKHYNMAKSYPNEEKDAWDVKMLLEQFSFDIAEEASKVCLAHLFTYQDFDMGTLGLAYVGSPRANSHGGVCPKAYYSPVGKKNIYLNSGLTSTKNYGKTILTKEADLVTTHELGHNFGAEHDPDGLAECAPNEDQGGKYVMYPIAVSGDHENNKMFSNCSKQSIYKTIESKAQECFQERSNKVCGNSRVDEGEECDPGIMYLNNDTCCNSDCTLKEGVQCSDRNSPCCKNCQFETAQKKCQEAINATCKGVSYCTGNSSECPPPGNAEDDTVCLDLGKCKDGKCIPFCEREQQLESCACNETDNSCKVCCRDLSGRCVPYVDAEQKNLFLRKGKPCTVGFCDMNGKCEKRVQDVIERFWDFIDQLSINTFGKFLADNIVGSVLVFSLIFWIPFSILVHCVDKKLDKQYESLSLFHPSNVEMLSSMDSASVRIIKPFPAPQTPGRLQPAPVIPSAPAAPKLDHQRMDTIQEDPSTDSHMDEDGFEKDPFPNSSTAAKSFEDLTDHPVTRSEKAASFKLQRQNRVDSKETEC
MPTP inh = permeability transition pore inhibition | isolated mouse mitochondria, Ca2+ swelling absorbance, 30 min | inhibition, % at 10 µM | 360,000 compounds, 1.4% hits;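 active = inhibition of 50% or more, scaled per plate between neutral and stimulator controls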;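 note: 0% = DMSO wells given calcium and 100% = 1 mM EGTA wells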
rCAG binder = binds r(CAG) RNA repeats; inhibition, % at 3 µM; 370,000 compounds, 1.3% hits; r(CAG) RNA repeat, TO-PRO-1 dye displacement fluorescence;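 active = inhibition above the plate cutoff, the mean of all test compounds on that plate plus 3 SD, cut at about 35% in these data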;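 note: 0% = DMSO alone and 100% = 100 µM mitoxantrone as full dye displacement; higher means more dye released from RNA so lower well fluorescence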
Pemphigus Ab inh = human desmoglein-3 autoantibody binding inhibition; 310,000 compounds, 0.48% hits; binding (percent of control), % at 10 µM; P32926; AID 588358; DSG3-coupled beads, scFv-anti-DSG3-GFP binding, flow cytometry; stronger effect = lower value;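 active = binding more than 3 SD below its plate's average and above zero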;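 note: hits lower antibody fragment binding to DSG3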
ADAM10 inh = ADAM10 inhibition, QFRET primary screen; recombinant ADAM10, EDANS/DABCYL FRET peptide cleavage, 3 h; inhibition, % at 7 µM; AID 720582; 370,000 compounds, 0.62% hits; O14672;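 active = inhibition above a per-campaign cutoff equal to the mean of compounds falling between control-based bounds plus 3 SD, cut at about 20% in these data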;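 note: 0% = DMSO wells while the 100% control is not disclosed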
ADAM10 confirm = human ADAM10 inhibition, confirmation | shares compounds with ADAM10 inh | ADAM10 QFRET peptide cleavage, EDANS fluorescence | inhibition, % at 6.95 µM | 2,100 compounds, 1% hits | AID 743208;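 active = inhibition above about 20% chosen separately for each screening run, limit read from the data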;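 note: 0% = DMSO wells and 100% = marimastat wells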
ADAM17 counter = counter-screen for ADAM10 exosite inhibitors: inhibitors of human ADAM17 | shares compounds with ADAM10 inh | ADAM17 QFRET peptide cleavage, EDANS fluorescence | inhibition, % at 6.95 µM | 2,100 compounds, 0.5% hits;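 active = mean triplicate inhibition above the solvent-only control wells' mean plus 3 SD, cut at about 12% in these data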;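 note: 0% = DMSO wells and 100% = marimastat wells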
ADAM10 ctr = counter-screen for ADAM17 exosite inhibitors: inhibitors of human ADAM10; shares compounds with ADAM17 inh; recombinant ADAM10, EDANS/DABCYL FRET peptide cleavage, 3 h; inhibition, % at 6.95 µM; 2,900 compounds, 47% hits; AID 743256;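 active = mean inhibition over the triplicate runs exceeds the activity threshold set in the earlier primary screen, cut at about 20% in these data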;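 note: 0% = DMSO wells and 100% = marimastat wells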
ADAM17 confirm = confirmation of inhibitors of human ADAM17; 2,900 compounds, 65% hits; recombinant ADAM17, EDANS/DABCYL QFRET peptide cleavage; AID 743257; shares compounds with ADAM17 inh; inhibition, % at 6.95 µM;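 active = mean inhibition across replicates above the hit cutoff set in the primary screen, cut at about 8.5% in these data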;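 note: 0% = DMSO wells and 100% = marimastat wells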
* = called active by the depositor; x = no result shown.

SMILES | proKLK7 act | ADAM17 inh | MPTP inh | rCAG binder | Pemphigus Ab inh | ADAM10 inh | ADAM10 confirm | ADAM17 counter | ADAM10 ctr | ADAM17 confirm
O=C(NCc1ccccc1)c1onc(CSc2ccccc2)c1C(=O)NCC1CC1 | 0 | 12* | 2 | -1 | 104 | 25* | 7 | 3 | 41* | 22*
CCOc1cc(N2CCCC2)ccc1[N+](=O)[O-] | 0 | 9.3* | -1 | 1 | 103 | 20* | 1 | 0 | 17 | 7
CC(C)c1ccc(NC(=O)c2cc(S(=O)(=O)NCC3COc4ccccc4O3)ccc2F)cc1 (stereo not given) | 0 | 10.0* | 28 | 8 | 107 | 21* | 10 | 4 | 38* | 26*
COc1ccc(C(CC(=O)c2ccccc2)CC(=O)c2ccccc2)cc1 | 0 | 11* | 2 | 2 | 112 | 20* | 2 | 1 | 5 | 5
Cc1ccc(C)c(SCC(=O)Nc2cccc(S(=O)(=O)NC3=NCCCCC3)c2)c1 | 0 | -3 | 1 | -5 | 86 | -7 | x | x | x | x
CC(O)(c1cccc(F)c1)c1nc(-c2ccccc2)cs1 (stereo not given) | 0 | 1 | 3 | 2 | x | 6 | x | x | x | x
CC(O)(c1cccc(F)c1)c1nc(-c2cccc(C(F)(F)F)c2)cs1 (stereo not given) | 0 | 11* | 7 | 3 | x | 23* | 7 | 2 | 45* | 28*
O=C(c1ccc(N2CCN(C(=O)c3ccccc3)CC2)cc1)c1cccc(F)c1 | 2 | -3 | 1 | -3 | 117 | 1 | x | x | x | x
O=C(CSc1ccc2ccccc2c1Br)Nc1cccc(S(=O)(=O)NC2=NCCCCC2)c1 | 0 | 14* | 4 | 19 | x | 35* | 5 | 2 | 28* | 20*
CCC(CC)c1nnc(NC(=O)C23CC4CC(CC(NC(C)=O)(C4)C2)C3)s1 | 0 | 1 | -1 | -8 | 104 | 0 | x | x | x | x
O=C(NCc1ccccc1)c1onc(CSc2ccc(Cl)cc2)c1C(=O)NCC1CC1 | 1 | 1 | 0 | 1 | 98 | 12 | x | x | x | x
COc1ccc(C(C(=O)NC2CCCCC2)N(C(=O)c2sc(C)nc2C)c2ccccc2C)cc1 (stereo not given) | 1 | 9.6* | 0 | -3 | 105 | 20* | 2 | 0 | 3 | 4
Cc1ccc(NC(=O)CN2C(=O)N/C(=C\c3cccn3-c3cccc(C(=O)O)c3)C2=O)cc1 | x | x | 3 | x | 92 | x | x | x | x | x
CC(O)(c1ccc(F)c(F)c1)c1nc(-c2cccc(C(F)(F)F)c2)cs1 (stereo not given) | 0 | 11* | 7 | 3 | x | 26* | 11 | 3 | 33* | 17*
Cc1ccc(NC(=O)C(OC(=O)c2ccc(NC(N)=O)cc2)c2ccccc2)cc1Cl (stereo not given) | 0 | 18* | 8 | 22 | 103 | 32* | 7 | 2 | 11 | 9.7*
CC(=O)N1N=C(c2ccccc2O)CC1c1cccs1 (stereo not given) | -12 | -18 | 0 | -2 | 111 | -33 | x | x | x | x
CCCCOCC1CN(CCCC)S(=O)(=O)c2c(Oc3ccc(SC)c(C)c3)cccc2O1 (stereo not given) | 0 | -1 | x | 4 | x | 0 | x | x | x | x
OC(c1ccccc1)(c1nc(-c2cccc(C(F)(F)F)c2)cs1)C(F)(F)F (stereo not given) | 0 | 14* | 2 | 4 | x | 26* | 16 | 4 | 35* | 19*
CC(=O)NC(c1ccc(C)cc1)c1cc(Cl)c2cccnc2c1O (stereo not given) | -1 | 3 | 1 | -1 | 102 | 6 | x | x | x | x
CCOC(=O)c1ccc(NC(=O)CN(Cc2ccc(Cl)cc2)S(C)(=O)=O)cc1 | -1 | 11* | 3 | -1 | 98 | 26* | 1 | 0 | 25* | 15*
COc1ccc(NC(=O)c2cc(-c3cc(F)ccc3OC(C)C)n[nH]2)c(OC)c1 | 0 | 15* | 0 | 7 | x | 21* | 7 | 5 | 11 | 6
CC(C)C(NS(=O)(=O)c1c(Cl)cccc1Cl)C(=O)OCC(=O)c1c[nH]c2ccccc12 (stereo not given) | 0 | 15* | 32 | 8 | 113 | 28* | 6 | 2 | 19 | 14*
O=c1cc(NS(=O)(=O)c2ccccc2)nc(SCc2ccc(Cl)cc2)[nH]1 | 0 | 11* | 3 | 8 | 120 | 20* | 10 | 3 | 25* | 14*
COC(=O)c1cc2c(c3c4cc(F)ccc4n(S(=O)(=O)c4cccc(C)c4)c13)C(=O)N(C)C2 | -1 | -3 | x | 11 | x | -8 | x | x | x | x
N#Cc1ccc(S(=O)(=O)N2CCCc3nc(-c4ccc(F)cc4)ccc32)cc1 | 1 | -4 | x | 3 | x | -6 | x | x | x | x
SMILES | proKLK7 act | ADAM17 inh | MPTP inh | rCAG binder | Pemphigus Ab inh | ADAM10 inh | ADAM10 confirm | ADAM17 counter | ADAM10 ctr | ADAM17 confirm
COC(=O)C1CN(Cc2ccccc2)CCS(=O)(=O)N1Cc1ccccc1F (stereo not given) | 0 | -1 | x | 1 | x | 2 | x | x | x | x
O=C(O)c1cccc(-n2cccc2/C=C2\NC(=O)N(Cc3ccc(F)cc3)C2=O)c1 | 0 | -3 | 0 | 30 | 101 | -4 | x | x | x | x
COc1cc(O)c(C(CCN2CCN(c3ccccc3)CC2)c2ccc3c(c2)OCO3)c(OC)c1 (stereo not given) | 0 | 12* | 2 | -1 | 109 | 24* | 9 | 3 | 9 | 6
CCC1=NN2C(=N)/C(=C\c3ccc(OCCOc4ccccc4)c(OC)c3)C(=O)N=C2S1 | 0 | -3 | x | 8 | x | -5 | x | x | x | x
CCCCCCN1CCN(C2CN(Cc3cn(Cc4ccccc4)nn3)S(=O)(=O)C2)CC1 (stereo not given) | 0 | -3 | 0 | -2 | x | -6 | x | x | x | x
COc1ccc(COC(=O)C2CCN(S(=O)(=O)c3ccc(Cl)cc3)CC2)cc1 | 0 | -1 | -2 | 1 | 110 | -3 | x | x | x | x
O=C(Nc1ccc(C(F)(F)F)cc1)c1cc(S(=O)(=O)NCC2COc3ccccc3O2)ccc1F (stereo not given) | -1 | 13* | 37 | 8 | 110 | 25* | 5 | 2 | 51* | 24*
CCCCS(=O)(=O)N1C2=NC(C(=O)OCC)=C(C(=O)OCC)C3N(Cc4ccc(C#N)cc4)c4ccccc4[C@]23C[C@H]1C(=O)OC (stereo not given in full) | 0 | 5 | x | 12 | x | 9 | x | x | x | x
